This is an account of results in PubChem BioAssay AID1963317 (National Center for Advancing Translational Sciences (NCATS), 2024).

Inconclusive results are not listed. Active and inactive are the calls of the source. The call rests on the fitted dose curve.

Chain of Tyrosine-protein kinase ABL1 (Homo sapiens) (P00519 whole entry, looked up): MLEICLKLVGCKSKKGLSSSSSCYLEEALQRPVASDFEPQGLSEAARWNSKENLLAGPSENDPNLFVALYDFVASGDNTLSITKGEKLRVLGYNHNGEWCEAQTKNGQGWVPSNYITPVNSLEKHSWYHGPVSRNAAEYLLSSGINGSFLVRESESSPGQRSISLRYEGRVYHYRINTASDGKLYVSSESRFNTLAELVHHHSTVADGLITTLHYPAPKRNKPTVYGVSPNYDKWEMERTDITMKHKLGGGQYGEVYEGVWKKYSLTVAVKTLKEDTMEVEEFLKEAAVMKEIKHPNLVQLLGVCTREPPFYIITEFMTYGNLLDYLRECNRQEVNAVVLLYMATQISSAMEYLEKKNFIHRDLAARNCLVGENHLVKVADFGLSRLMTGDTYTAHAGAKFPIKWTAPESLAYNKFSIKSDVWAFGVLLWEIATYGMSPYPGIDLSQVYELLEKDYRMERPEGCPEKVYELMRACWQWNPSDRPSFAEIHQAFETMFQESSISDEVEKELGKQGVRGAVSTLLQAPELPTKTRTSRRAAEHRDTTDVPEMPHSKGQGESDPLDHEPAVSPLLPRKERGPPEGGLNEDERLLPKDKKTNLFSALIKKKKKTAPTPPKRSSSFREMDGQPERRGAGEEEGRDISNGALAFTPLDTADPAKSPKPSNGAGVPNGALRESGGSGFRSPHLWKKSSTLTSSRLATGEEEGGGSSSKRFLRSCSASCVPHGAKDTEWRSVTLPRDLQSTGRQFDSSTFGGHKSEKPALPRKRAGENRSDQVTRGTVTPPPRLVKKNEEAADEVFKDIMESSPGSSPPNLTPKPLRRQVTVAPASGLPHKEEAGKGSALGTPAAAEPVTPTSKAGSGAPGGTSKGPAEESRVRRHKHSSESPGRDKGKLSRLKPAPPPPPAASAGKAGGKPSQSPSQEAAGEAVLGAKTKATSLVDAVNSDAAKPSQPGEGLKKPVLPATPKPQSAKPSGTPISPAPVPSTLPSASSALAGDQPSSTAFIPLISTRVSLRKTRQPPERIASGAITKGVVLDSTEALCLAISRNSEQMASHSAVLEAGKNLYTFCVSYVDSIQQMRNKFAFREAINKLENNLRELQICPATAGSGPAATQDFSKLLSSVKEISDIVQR

For the experiment, the target named is Tyrosine-protein kinase ABL1 (Homo sapiens) (UniProt P00519). In words: ABL1 kinase (ABL1-N-HiBiT) enzymatic inhibition screen - Functional assay. As to conditions: luminescence; series mostly up to 57.5 µM; activity change, negative = inhibition: at the top concentration. An excerpt:
National Center for Advancing Translational Sciences (NCATS),
National Institute of Health (NIH), Maryland
Discovery and optimization of novel protein-binding ligands underlies many of the methods and applications of biology, drug discovery, clinical diagnostics, and environmental toxicology. Assays for detecting the interaction of, for example, a molecule with a macromolecular target also referred to here as the target of interest (TOI) is dependent on a compatible output technology. Depending on the nature and knowledge surrounding the TOI, whether a receptor, enzyme, regulatory subunit or scaffold, or a sequence-defined nucleic acid folded into a complex tertiary structure, assay strategies can vary widely.
Here we exploit ligand-biased changes in the structural dynamics of the target protein to control reporter alpha complementation allowing a non-competitive, non-functional, non-separation measure of ligand-target interaction.
Using a chemical library of >1,200 compounds enriched for scaffolds known to be associated with the inhibition of firefly luciferase (FLuc) activity (PubChem AIDs 2309) we first illustrate and compare the Structural Dynamics Response (SDR) assay vs. the standard functional FLuc enzyme assay (2). Secondly, we show the specificity and sensitivity of the SDR for the Abelson tyrosine kinase (ABL1) compared to the serine/threonine protein kinase A, using an enriched chemical library of 128 compounds selected, in part, for activity annotated with ABL1 kinase activity using the Pharos database (3).
(1) A. S. Dixon et al., NanoLuc Complementation Reporter Optimized for Accurate Measurement of Protein Interactions in Cells.
Chemistry & Biology, 19, 1060 - 1072 (2012).
(3) K. J. Kelleher et al., Pharos 2023: an integrated resource for the understudied human proteome. Nucleic Acids Res 51, D1405-D1416 (2023).
PROTOCOL TABLE (as described by Inglese J, Shamu CE and Guy RK. 2007)
SEQUENCE No. (e.g., 1, 2, 3, etc.); […] (e.g., C. elegans, Compounds, Incubation, Read, etc.); VALUE and DESCRIPTION.
1. Reagent. Dispense 4 uL ABL1-N-HiBiT enzyme per well at a final enzyme concentration of 10 nM in buffer with 87.5 uM ATP (functional assay) into columns 2-48 of four replicate Greiner 1536-well white, solid bottom high base, medium plates per assay. Dispense respective buffer without enzyme at 4 uL/well in column 1 of assay plates using BioRaptr 2.
2. Compounds. Library compounds added at 23 nL/well by pin transfer. DMSO neutral control and imatinib positive control added at 25 nL/well, transfer by Mosquito dispenser.
3. Incubation. Incubate enzyme and compounds at room temperature for 30 min, protected from light.
4. Reagent. (Functional assay) Transfer 25 nL of abltide peptide substrate to each well of four replicate kinase assay plates with Mosquito dispenser.
5. Incubation. (Functional assay) Kinase enzyme incubated with peptide substrate for 3 h at room temperature, protected from light.
6. Reagent. (Functional assay) Add 4 uL/well of Kinase-Glo Plus reagent (Promega) to kinase activity assay plates, in the presence of ATP.
7. Detector. (Functional assay) Luminescence measured using CCD-based camera (ViewLux) with settings as follows: Exposure, 1 sec; Gain, High; Speed, Slow; Binning, 2X.
Inglese J, Shamu CE and Guy RK, Reporting data from high throughput screening of small molecule libraries, Nature Chemical Biology, 2007, 3(8): 438-441. doi.org/10.1038/nchembio0807-438.
Take `CCNC(=O)C[C@@H]1N=C(c2ccc(Cl)cc2)c2cc(OC)ccc2-n2c(C)nnc21`: the “activity change, negative = inhibition” value was 30% (inactive).

For `O=C(NCCCNc1nc(Nc2ccc(N3CCOCC3)cc2)ncc1C1CC1)C1CCC1`, the “activity change, negative = inhibition” value is 22.3% (inactive). Consider `C/C(O)=C(\C#N)C(=O)Nc1cc(Br)ccc1Br`, for which the “activity change, negative = inhibition” value was 36.4% (inactive). As for `N#Cc1cn([C@@H]2O[C@H](CO)[C@H](O)[C@@H]2O)c2ncnc(N)c12`, the figure is 23.6% (inactive); as for `Cc1[nH]nc2ccc(-c3cncc(OC[C@@H](N)Cc4c[nH]c5ccccc45)c3)cc12`, 32.6% (inactive). For `O=[N+]([O-])O[C@H]1CO[C@H]2[C@@H]1OC[C@H]2O[N+](=O)[O-]`, the “activity change, negative = inhibition” value is 28.1% (inactive).
